Compound activity (PubChem BioAssay)
Compounds with a hit are over-represented: about 3.6% of the library has one in this group of screens.
AmpC no deterg – qHTS Inhibitors of AmpC Beta-Lactamase (assay without detergent). Potency, µM (doses to about 57.1 µM), for inactives: at the highest dose activity change, negative = inhibition, most hits filed as inhibitors. 0.52% of 330,000 active. P00811. AmpC nitrocefin hydrolysis, absorbance 480 nm, 0.0001% Triton;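 further: plate controls were no compound for no effect and no enzyme for full effect; nearly all actives have a fitted effect of over 20% in size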
Target sequence (P00811 whole entry, looked up): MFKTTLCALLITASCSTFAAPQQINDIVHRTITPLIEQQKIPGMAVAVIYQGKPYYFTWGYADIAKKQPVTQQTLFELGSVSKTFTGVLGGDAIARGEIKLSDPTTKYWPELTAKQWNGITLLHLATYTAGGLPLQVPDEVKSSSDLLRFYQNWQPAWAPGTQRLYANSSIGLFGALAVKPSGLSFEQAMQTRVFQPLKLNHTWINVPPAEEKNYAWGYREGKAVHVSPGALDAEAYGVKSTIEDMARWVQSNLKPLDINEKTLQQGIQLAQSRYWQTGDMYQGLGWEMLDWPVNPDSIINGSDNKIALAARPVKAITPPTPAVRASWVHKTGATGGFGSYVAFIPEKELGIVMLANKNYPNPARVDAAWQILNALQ
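AmpC (5.3 nM in the dispensed reagent) in 20 mM phosphate pH 7.0 with 0.01% (detergent screen) or 0.0001% Triton X-100 was preincubated with compounds for 15 min at room temperature. Nitrocefin was then added from an 800 uM solution, and hydrolysis was followed at 480 nm.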
AmpC inh detg – qHTS Inhibitors of AmpC Beta-Lactamase (assay with detergent); P00811; AmpC hydrolysis of nitrocefin, absorbance 480 nm, 0.01% Triton; Potency, µM (titrated, usually from 114 µM), inactives show at the highest dose activity change, negative = inhibition, usual class: inhibitors; 0.041% of 370,000 active; AID 485294, 2010;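 further: 0% = no-compound wells and -100% = no-enzyme wells; nearly all actives have a fitted effect of over 25% in size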
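20 mM phosphate pH 7.0 + 0.01% (detergent screen) or 0.0001% Triton X-100; 5.3 nM AmpC reagent; cpd preinc 15 min RT; nitrocefin (800 uM stock) to start; A480 q20 s × 4 min; Activity was normalised to no-enzyme and no-compound control wells.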
FBPA Giardia inh – qHTS Assay for Inhibitors of Fructose-1,6-bisphosphate Aldolase from Giardia Lamblia; purified Giardia FBPA; Potency, µM (titrated, usually from 59.6 µM), inactives show at the top dose activity, negative = inhibition, most hits filed as inhibitors; 0.71% of 290,000 active; A8B2U2; further: nearly all actives have a fitted effect of over 55% in size
Target sequence (A8B2U2 whole entry, looked up): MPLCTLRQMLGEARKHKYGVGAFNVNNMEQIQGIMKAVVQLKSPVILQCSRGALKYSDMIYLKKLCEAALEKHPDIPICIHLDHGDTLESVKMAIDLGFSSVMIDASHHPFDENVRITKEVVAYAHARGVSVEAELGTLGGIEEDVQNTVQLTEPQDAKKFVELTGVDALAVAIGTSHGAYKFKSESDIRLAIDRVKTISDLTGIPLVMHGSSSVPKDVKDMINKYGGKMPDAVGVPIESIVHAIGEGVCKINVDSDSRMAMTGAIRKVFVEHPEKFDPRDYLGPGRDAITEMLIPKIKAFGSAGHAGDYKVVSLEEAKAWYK
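40 nM FBPA preincubated 10 min at RT with compound (up to 57.5 uM final), then substrate plus GAPDH/TPI/NAD/arsenate coupling and diaphorase/resazurin added. Fluorescence read after 20 min at RT, 525/598 nm.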
Sm TGR inh – qHTS Assay for the Inhibitors of Schistosoma Mansoni Peroxiredoxins | Schistosoma mansoni thioredoxin glutathione reductase (TGR), Q962Y6 | purified TGR, DTNB reduction, TNB absorbance 405 nm | Potency, µM (titrated, usually from 114 µM), for the others: at the top dose activity change, negative = inhibition, most hits filed as inhibitors | 3% of 360,000 active | AID 485364, 2010; further: nearly all actives have a fitted effect of over 60% in size
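First, TGR (20 nM dispensed) and NADPH were mixed with compound. Second, a 15 min room-temperature incubation followed. Third, further NADPH and then DTNB were added to start the reaction. Finally, TNB absorbance was monitored kinetically.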
The depositor's hits bear a star; ? = inconclusive; nt = no result shown; ! = not active in a repeat; [ ] = another dose, or the depositor's remark. The call rests on the fitted dose curve; in most records, active means well fitted curve in the direction sought with a large enough effect; inconclusive means small, poorly fitted or top-dose-only effect, or another doubt; inactive means no such curve, though single readings can be large; an effect the other way counts as inactive or inconclusive. Unless noted, on the % scale 0 is the no-effect control and ±100 the full control effect; potency means the concentration at half of the fitted maximal effect.

SMILES | AmpC no deterg | AmpC inh detg | FBPA Giardia inh | Sm TGR inh
CCOc1ccc(-n2c(=O)c3c4c(sc3n(Cc3cccc(C)c3)c2=O)CCCC4)cc1 | nt | 4% | nt | 11%
CCNC(=O)C1CCCN(c2nn3cc(-c4ccc(C)cc4)nc3s2)C1 (stereo not given) | nt | 5% | nt | 1%
O=C(NC(Cc1ccccc1)C(=O)O)C1CCN(S(=O)(=O)c2cccc(C(F)(F)F)c2)CC1 (stereo not given) | -2% | -13% | 16% | 2%
Cc1nccn1-c1c2c(c(C#N)c3nc4ccccc4n13)CCC2 | -12% | 1% | -23% | 25µM*
CCOc1ccccc1NC(=O)c1cc(SC)ccc1Cl | -46% | 0% | -3% | -1%
Cc1ccc(C(=O)C=CNNC(=O)c2ccccc2)cc1 | -38% | ? | -21% | 40µM*
N#CCc1ccc(C(=O)c2ccccc2F)s1 | 0.79µM* | -3% | 3% | 1%
CC(=O)N1c2ccccc2CC1C(=O)N1CCN(c2cccc(C)c2C)CC1 (stereo not given) | nt | 9% | nt | -2%
Cc1[nH]c2ccccc2c1C(C[N+](=O)[O-])c1ccco1 (stereo not given) | -28% | 3% | ? | 22µM*
Cc1ccc(/C=C/C(=O)CCC(=O)O)cc1 | -17% | 4% | 11% | 3%
Cn1cccc1-c1nc2ccc(NC(=O)c3cccs3)cc2[nH]1 | -49% | ? | -11% | -24%
COc1ccccc1NC(=O)c1cc2c(cc1Cl)N1CCCCCC1=NS2(=O)=O | -13% | nt | nt | nt
O=C(O)c1cc(-c2ccc(-c3ccc(F)cc3)o2)nc2ccccc12 | -20% | -8% | 20µM* | 13µM*
CCc1ccc(NC(=O)c2ccc(NC3=NC4CS(=O)(=O)CC4S3)cc2)cc1 (stereo not given) | -13% | -4% | nt | -15%
COc1ccc(N2CCN(C(=O)CCS(=O)(=O)c3cccc4nsnc34)CC2)cc1 | 3% | -14% | -19% | ?
O=S(=O)(Oc1ccccc1/C=N/n1cnnc1)c1ccccc1 | 0% | 0% | 20µM* | nt
O=C(/C=C/c1ccco1)Nc1ccc(S(=O)(=O)N2CCOCC2)cc1 | -38% | 2% | 0% | ?
O=C(Oc1c(-c2ccccc2Cl)oc2ccccc2c1=O)c1ccc(Cl)cc1 | 18µM* | -6% | -4% | -13%
CCCN(CCC)C(=O)CC(c1ccccc1)c1ccco1 (stereo not given) | 52% | -13% | -2% | 14µM*
Nc1cccc(Nc2ccccc2)c1 | -23% | 3% | -9% | 40µM*
Nc1cc2c(cc1O)CCCC2 | -57% | -1% | ? | 40µM*
Cc1ccc(NC2=CC(=O)C(=O)c3ccccc32)cc1 | -12% | -10% | 5.6µM* | -25%
O=C(O)[C@H]1O[C@@H](Oc2ccc3ccc(=O)oc3c2)[C@H](O)[C@@H](O)[C@@H]1O | nt | nt | 3% | nt
CCN(CC)c1ccc(C=C2C(=O)N(C)C(=S)N(C)C2=O)o1 | -36% | 1% | -2% | 45µM*
CNC(=O)Nc1ccccc1F | 1% | -2% | 4% | -22%
SMILES | AmpC no deterg | AmpC inh detg | FBPA Giardia inh | Sm TGR inh
Cc1ccc(S(=O)(=O)c2nc(C(C)(C)C)oc2N2CCOCC2)cc1 | -7% | -5% | -27% | 1.1µM*
COc1ccc(C(=O)NC(=S)NNC(=O)c2cccnc2)cc1 | -6% | -3% | -23% | -1%
COC(=O)c1ccc(-c2ccc(C(c3c(C)[nH][nH]c3=O)c3c(C)[nH][nH]c3=O)o2)cc1 | -51% | ? | 4.5µM* | 8.9µM*
CCOc1ccc(C=NNC(=O)c2ccc(-n3cnnn3)cc2)cc1 | -23% | nt | nt | nt
O=c1[nH]c(=O)n(C2CCCCCC2)c(O)c1C=NCc1ccc(F)cc1 | 4% | ? | -4% | -11%
O=C(NCc1cccc(Cl)c1)C1CCCN(c2ncnc3onc(-c4ccc(F)cc4)c23)C1 (stereo not given) | nt | -6% | nt | -2%
Cc1cc(C)c(S(=O)(=O)Nc2cc(SCC(=O)O)c(O)c3ccccc23)cc1C | -46% | -12% | 4µM* | 8.9µM*
O=C(NCc1ccco1)c1ccc(-c2ccccc2Cl)o1 | -40% | -4% | -4% | 25µM*
COc1ccc(Cl)cc1NC(=O)CN(C)C(=O)Cn1cnnn1 | -5% | nt | nt | nt
N#CCCn1c(=O)c(-c2ccccc2)nc2cnc(OCc3ccccc3)nc21 | nt | nt | -7% | nt
COc1ccc(C2=Nn3c(nnc3-c3cccc(OC)c3)SC2)cc1 | nt | nt | 4% | nt
CCOC(=O)C1C(=O)C=C(c2cccc(NS(C)(=O)=O)c2)CC1c1ccco1 (stereo not given) | -13% | 8% | -4% | 32µM*
CC(C)CC(OC(=O)c1ccco1)C(=O)NC1CCCC1 (stereo not given) | 10% | -9% | nt | -6%
CCOc1ccccc1NC(=O)Cn1c(=O)oc2cc(S(=O)(=O)NCc3ccccc3)ccc21 | nt | -7% | nt | -1%
COc1ccc(/C=C2\CCCc3c2nc2ccccc2c3C(=O)O)cc1OC | -31% | 4% | 7.9µM* | 20µM*
N#Cc1ccc2c(c1)C[C@]1(CCCCN3C(=O)c4ccccc4C3=O)Oc3c(c(=O)oc4ccc(F)cc34)C2O1 | -23%[11.4 µM] | 1%[22.9 µM] | -5%[12.9 µM] | 3%[22.9 µM]
O=[N+]([O-])c1cccc(-c2n[nH]c(=S)n2-c2ccc(Br)cc2)c1 | -47% | -5% | 30% | 0.79µM*
CC(C)(C)NC(=O)C(c1ccncc1)N(Cc1ccc(F)cc1)C(=O)c1ccc(-c2ccccc2)[nH]1 (stereo not given) | 127% | 2% | -3% | 32µM*
O=C(CNC(=O)c1ccc(F)cc1)N/N=C/c1cc(Br)ccc1OCc1ccccc1 | ? | -2% | -10% | 4%
Cc1ccc(NC(=O)c2sc3nc(CCl)[nH]c(=O)c3c2C)c(C)c1 | -7% | 5% | -10% | 20µM*
CCOc1cc(/C=N/Nc2nc(-c3cccs3)c(NC(C)=O)s2)ccc1O | -46% | -3% | -26% | ?
CCOC(=O)CN1C(=O)c2ccccc2Sc2ncccc21 | -17% | 0% | 6% | 12%
CN(c1ccc(Cl)cc1)S(=O)(=O)c1nnc(NC(=O)c2ccco2)s1 | -30% | 3% | nt | 20µM*!
CCN1CCN(C(c2ccccc2)c2c(O)cc(C)n(Cc3ccco3)c2=O)CC1 (stereo not given) | nt | 5% | nt | 4.5µM*
CCC(C)NC(=O)CCC(=O)N1Cc2ccccc2Oc2ncccc21 (stereo not given) | nt | 14% | nt | 31%
Cc1c(Nc2c3c(c(C#N)c4nc5ccccc5n24)CCC3)c(=O)n(-c2ccccc2)n1C | -16% | -6% | -25% | 32µM*
Cc1ccc(C)c(N(CC(=O)Nc2cc(Cl)ccc2Oc2ccccc2)S(C)(=O)=O)c1 | 10% | -12% | -8% | 9%
